Screening results as filed in PubChem.
The full list was thinned out, with hits kept by preference.
nsP2pro primary: Primary qHTS for inhibitors of NSP2Pro chikungunya virus (CHIKV); 31,000 compounds, 1.1% hits; Potency, µM (titrated, usually from 24.9 µM), for inactives: at the top dose activity change, negative = inhibition, most hits filed as inhibitors; AID 1964107, 2024; FRET peptide cleavage, nsP2pro, fluorescence 1 h; also: nearly all actives have a fitted effect of over 60% in size
Target sequence (Q8JUX6 whole entry, looked up): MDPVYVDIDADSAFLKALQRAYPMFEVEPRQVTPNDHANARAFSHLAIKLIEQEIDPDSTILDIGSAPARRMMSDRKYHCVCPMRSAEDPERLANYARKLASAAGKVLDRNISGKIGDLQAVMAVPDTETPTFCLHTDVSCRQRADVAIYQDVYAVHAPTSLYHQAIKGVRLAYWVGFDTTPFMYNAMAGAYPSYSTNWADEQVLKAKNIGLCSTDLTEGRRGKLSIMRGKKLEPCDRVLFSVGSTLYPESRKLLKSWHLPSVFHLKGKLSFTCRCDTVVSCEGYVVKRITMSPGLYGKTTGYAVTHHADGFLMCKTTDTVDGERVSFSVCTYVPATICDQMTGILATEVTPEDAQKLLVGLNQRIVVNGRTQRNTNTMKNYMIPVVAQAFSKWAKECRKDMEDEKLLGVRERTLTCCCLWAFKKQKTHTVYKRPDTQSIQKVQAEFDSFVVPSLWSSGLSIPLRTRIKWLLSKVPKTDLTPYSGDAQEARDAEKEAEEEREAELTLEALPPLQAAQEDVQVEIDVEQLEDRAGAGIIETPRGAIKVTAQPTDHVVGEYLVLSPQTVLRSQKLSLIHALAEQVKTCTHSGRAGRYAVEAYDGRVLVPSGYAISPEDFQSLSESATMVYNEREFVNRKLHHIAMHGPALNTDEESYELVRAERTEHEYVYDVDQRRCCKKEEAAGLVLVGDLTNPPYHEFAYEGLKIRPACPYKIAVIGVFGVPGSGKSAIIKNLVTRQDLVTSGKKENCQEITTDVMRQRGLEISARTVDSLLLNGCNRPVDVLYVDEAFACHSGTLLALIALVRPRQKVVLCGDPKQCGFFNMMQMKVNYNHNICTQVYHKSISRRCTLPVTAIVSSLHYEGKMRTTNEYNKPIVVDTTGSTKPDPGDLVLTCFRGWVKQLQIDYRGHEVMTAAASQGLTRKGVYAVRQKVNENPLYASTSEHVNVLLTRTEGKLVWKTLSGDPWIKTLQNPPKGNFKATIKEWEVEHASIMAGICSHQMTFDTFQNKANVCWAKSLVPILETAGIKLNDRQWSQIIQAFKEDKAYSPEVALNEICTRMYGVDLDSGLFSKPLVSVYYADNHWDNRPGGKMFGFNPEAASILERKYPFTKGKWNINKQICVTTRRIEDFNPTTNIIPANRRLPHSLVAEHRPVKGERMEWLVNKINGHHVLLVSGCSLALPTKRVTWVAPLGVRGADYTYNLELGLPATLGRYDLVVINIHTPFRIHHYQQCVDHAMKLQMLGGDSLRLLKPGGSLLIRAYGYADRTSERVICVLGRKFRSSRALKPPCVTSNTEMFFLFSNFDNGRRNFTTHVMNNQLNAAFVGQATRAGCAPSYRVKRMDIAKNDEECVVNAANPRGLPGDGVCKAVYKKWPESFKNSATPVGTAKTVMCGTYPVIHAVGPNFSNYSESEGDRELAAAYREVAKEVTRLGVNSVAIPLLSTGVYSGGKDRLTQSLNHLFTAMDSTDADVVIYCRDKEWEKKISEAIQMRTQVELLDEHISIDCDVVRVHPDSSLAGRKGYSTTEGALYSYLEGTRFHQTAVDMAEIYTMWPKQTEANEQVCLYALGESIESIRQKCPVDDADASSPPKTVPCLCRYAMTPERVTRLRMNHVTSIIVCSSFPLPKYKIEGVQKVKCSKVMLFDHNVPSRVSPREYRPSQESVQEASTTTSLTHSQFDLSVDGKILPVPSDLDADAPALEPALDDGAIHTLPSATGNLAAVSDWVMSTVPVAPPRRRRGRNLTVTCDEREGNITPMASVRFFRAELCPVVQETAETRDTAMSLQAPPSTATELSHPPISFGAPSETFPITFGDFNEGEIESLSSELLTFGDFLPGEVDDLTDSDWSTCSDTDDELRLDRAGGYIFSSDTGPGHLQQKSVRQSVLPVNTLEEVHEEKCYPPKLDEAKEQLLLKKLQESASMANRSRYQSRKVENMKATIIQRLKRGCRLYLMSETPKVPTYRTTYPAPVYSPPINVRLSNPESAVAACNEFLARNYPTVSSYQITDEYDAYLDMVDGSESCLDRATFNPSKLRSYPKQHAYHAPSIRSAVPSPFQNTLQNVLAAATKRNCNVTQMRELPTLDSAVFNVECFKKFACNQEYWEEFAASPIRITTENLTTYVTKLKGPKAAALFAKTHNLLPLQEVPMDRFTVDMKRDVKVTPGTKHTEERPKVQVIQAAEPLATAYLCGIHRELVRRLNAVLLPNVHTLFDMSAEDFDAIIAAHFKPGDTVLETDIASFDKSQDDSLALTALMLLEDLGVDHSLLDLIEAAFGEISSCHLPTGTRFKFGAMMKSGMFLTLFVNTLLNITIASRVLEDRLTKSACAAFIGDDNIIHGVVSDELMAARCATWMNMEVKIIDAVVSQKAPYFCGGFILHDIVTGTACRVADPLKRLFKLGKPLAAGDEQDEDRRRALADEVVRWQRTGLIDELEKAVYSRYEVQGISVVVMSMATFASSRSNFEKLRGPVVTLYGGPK
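Recombinant nsP2pro (150 nM) was preincubated with compound 15 min at room temperature in 10 mM Tris-HCl pH 8.0, 0.01% Tween 20. Peptide 2 FRET substrate (2.5 uM) was then added and fluorescence read after 1 h. Seven-point series, up to 25 uM.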
CHIKV nsP2 cell: Secondary cell base assay for inhibitors of NSP2Pro Chikungunya virus (CHIKV). Potency, µM (titrated, usually from 51.1 µM), for inactives: top-dose activity change, negative = inhibition, usual class: inhibitors. cell-based CHIKV nsP2 protease reporter assay. 450 compounds, 10% hits. shares compounds with nsP2pro primary; also: nearly all actives have a fitted effect of over 70% in size
NSP2 full ctr: Selectivity profile for inhibitors of NSP2Pro chikungunya virus (CHIKV): Full length NSP2 enzyme counterscreen (CHIKV-NSP2); shares compounds with nsP2pro primary; Full-length CHIKV NSP2 protease enzymatic counterscreen; Potency, µM (series often up to 50.7 µM), inactives show top-dose activity change, negative = inhibition, hits mostly inhibitors; 410 compounds, 39% hits; also: nearly all actives have a fitted effect of over 65% in size
Furin counterscr: Selectivity profile for inhibitors of NSP2Pro chikungunya virus (CHIKV): Human furin counterscreen | shares compounds with nsP2pro primary | Recombinant human furin enzymatic counterscreen, fluorogenic substrate | Potency, µM (titrated, usually from 50.6 µM), for the others: at the highest dose activity change, negative = inhibition, usual class: inhibitors | 410 compounds, 6% hits | AID 1964102, 2024
nsP2 NS23 pep: Selectivity profile for inhibitors of NSP2Pro chikungunya virus (CHIKV): Endogenous NS2/3 peptide Counterscreen | Purified CHIKV nsP2 protease, endogenous NS2/3 peptide cleavage | Potency, µM (doses to about 51 µM), inactives show at the top dose activity change, negative = inhibition, actives largely listed as inhibitors | shares compounds with nsP2pro primary | 410 compounds, 34% hits; also: nearly all actives have a fitted effect of over 55% in size
Papain cs: Selectivity profile for inhibitors of NSP2Pro chikungunya virus (CHIKV): Papain Counterscreen. shares compounds with nsP2pro primary. purified papain protease activity, enzymatic inhibition. Potency, µM (series often up to 51 µM), inactives show at the highest dose activity change, negative = inhibition, hits mostly inhibitors. 410 compounds, 5% hits. AID 1964104, 2024
nsP2pro conf qHTS: Confirmatory qHTS for inhibitors of NSP2Pro chikungunya virus (CHIKV); CHIKV nsP2 protease enzymatic activity, qHTS; AID 1964105, 2024; 410 compounds, 43% hits; Potency, µM (top dose mostly 25.5 µM), for the others: at the highest dose activity change, negative = inhibition, hits mostly inhibitors; shares compounds with nsP2pro primary; also: nearly all actives have a fitted effect of over 75% in size
HCV NS3 counter: Selectivity profile for inhibitors of NSP2Pro chikungunya virus (CHIKV): NS34A-HCV Counterscreen; Potency, µM (series often up to 50.9 µM), usual class: inhibitors; 410 compounds, 20% hits; shares compounds with nsP2pro primary; HCV NS3/4A protease biochemical counterscreen; also: nearly all actives have a fitted effect of over 55% in size
* = called active by the depositor; ! = not confirmed by another sample; [ ] = dose if it differs, or a comment. Calls follow the shape of the full dose curve. % is scaled to controls: 0 for no effect and ±100 for the full control effect; potency is read from the fitted curve at half-maximal effect.

What do the screens show for `C=C1C[C@]23C[C@H]1CC[C@H]2[C@@]12CC[C@H](O)[C@@](C)(C(=O)O1)[C@H]2[C@@H]3C(=O)O`?
nsP2pro primary: -8.8%

What do the screens show for `O=Cc1c(-c2ccccc2)no[n+]1[O-]`?
nsP2pro primary: 3.3%

Results for CC(=O)c1ccc(N2CCN(c3ccc(NC(=O)c4ccc(F)cc4)cc3C(=O)O)CC2)cc1 ?
nsP2pro primary: 36.2%

How did O=C(O)c1cc(O)c(O)c(O)c1 do in these assays?
nsP2pro primary: 12.4µM*!

How did CC1=CC(=O)c2ccccc2C1=O do in these assays?
nsP2pro primary: inconclusive; CHIKV nsP2 cell: -11.5%; NSP2 full ctr: -14.4%; Furin counterscr: 2.6%; nsP2 NS23 pep: inconclusive; Papain cs: -19.6%; nsP2pro conf qHTS: 4.2%; HCV NS3 counter: inactive

Results for O=C1C(=Cc2cccnc2)C(=O)c2ccccc21 ?
nsP2pro primary: inconclusive; CHIKV nsP2 cell: -11.2%; NSP2 full ctr: inconclusive; Furin counterscr: -9.9%; nsP2 NS23 pep: 18.3µM*; Papain cs: -7.2%; nsP2pro conf qHTS: 5.04µM*; HCV NS3 counter: inconclusive

Results for CCOC(=O)c1ccc(O)c2ncc(-c3ccc(C(=N)N)cc3)cc12 ?
nsP2pro primary: inactive

Results for Cc1nn(CC(=O)N2CCCCCC2)c(=O)c2nc(C(C)C)sc12 ?
nsP2pro primary: 4.6%

How did Cc1ccc(-c2cc(C(=O)Nc3ccc(S(C)(=O)=O)cc3)c3ccccc3n2)cc1C do in these assays?
nsP2pro primary: inactive

Results for CCN(CC)CCNc1ccc(CO)c2sc3ccccc3c(=O)c12 ?
nsP2pro primary: inconclusive; CHIKV nsP2 cell: inconclusive; NSP2 full ctr: -19.1%; Furin counterscr: -11.9%; nsP2 NS23 pep: inconclusive; Papain cs: -20.9%; nsP2pro conf qHTS: 66.3%; HCV NS3 counter: inactive

What do the screens show for `Cc1c(C(=O)Nc2ccc(N3C[C@@H](C)O[C@@H](C)C3)nc2)cccc1-c1ccc(OC(F)(F)F)cc1`?
nsP2pro primary: inconclusive; CHIKV nsP2 cell: -13.1%; NSP2 full ctr: 8.1%; Furin counterscr: -8.5%; nsP2 NS23 pep: 10.2%; Papain cs: -9.7%; nsP2pro conf qHTS: -3.8%; HCV NS3 counter: inactive

How did COc1cc(C(=O)O)ccc1OC1OC(CO)C(O)C(O)C1O (stereo not drawn) do in these assays?
nsP2pro primary: -3.4%

Results for Clc1cc(Cl)c(OCC#CI)cc1Cl ?
nsP2pro primary: 4.42µM*; CHIKV nsP2 cell: inconclusive; NSP2 full ctr: 7.11µM*; Furin counterscr: 8.96µM*; nsP2 NS23 pep: 5.04µM*; Papain cs: -18.3%[17.2 µM]; nsP2pro conf qHTS: 2.19µM*; HCV NS3 counter: inactive

What do the screens show for `Cc1nc2c(NC3CCN(C(=O)c4cnccn4)CC3)cccn2n1`?
nsP2pro primary: 11.2µM*

What do the screens show for `O=c1ccc2ccc3occc3c2o1`?
nsP2pro primary: -11.2%[39.2 µM]

How did Cc1ccc(-c2cc(-c3cccnc3)nc3c(C)noc23)c(C)c1 do in these assays?
nsP2pro primary: inactive

How did CC1=C2CC(=O)C(C)CC/C=C(\C)CC2(O)OC1=O (stereo not drawn) do in these assays?
nsP2pro primary: -8.6%

How did Cc1ccc(S(=O)(=O)Nc2cnccc2C(=O)Nc2ccc3ccccc3c2)cc1 do in these assays?
nsP2pro primary: inactive

Results for Cc1cc(C)nc(NC(=S)N2CCN(S(=O)(=O)c3cccc(C(F)(F)F)c3)CC2)c1 ?
nsP2pro primary: -4.0%

How did C=C1CC23CC1CCC2C12OC(=O)C(C)(C(O)CC1O)C2C3C(=O)O (stereo not drawn) do in these assays?
nsP2pro primary: inconclusive; CHIKV nsP2 cell: 4.7%[33.5 µM]; NSP2 full ctr: 1.1%[33.5 µM]; Furin counterscr: 2.0%[33.5 µM]; nsP2 NS23 pep: -5.4%[33.5 µM]; Papain cs: -5.8%[33.5 µM]; nsP2pro conf qHTS: -19.6%[16.7 µM]; HCV NS3 counter: inactive

What do the screens show for `CCCNC(=O)CN1CCN(c2ccc(NC(=O)c3ccc(OC)cc3)cc2C(=O)O)CC1`?
nsP2pro primary: 4.47µM*; CHIKV nsP2 cell: inconclusive; NSP2 full ctr: 4.11µM*; Furin counterscr: inconclusive; nsP2 NS23 pep: 13µM*; Papain cs: 2.4%; nsP2pro conf qHTS: 7.11µM*; HCV NS3 counter: 2.91µM*

How did C[C@@]1(C(=O)O)CC[C@]2(C)CC[C@]3(C)C4=CC(=O)c5cc(O)c(O)cc5[C@]4(C)CC[C@@]3(C)[C@@H]2C1 do in these assays?
nsP2pro primary: -9.2%[10 µM]

Results for C=C1C[C@]23C[C@H]1[C@@H](O)C[C@H]2[C@@]12C=C[C@H](O)[C@@](C)(C(=O)O1)[C@H]2[C@@H]3C(=O)O ?
nsP2pro primary: -20.6%

What do the screens show for `Cc1c(P(=S)(c2ccccc2)c2ccccc2)c2ccccc2n1Cc1ccccc1`?
nsP2pro primary: inactive

What do the screens show for `C=CCCCCCCCCC(=O)O`?
nsP2pro primary: 4.3µM*; CHIKV nsP2 cell: -4.4%[17.6 µM]; NSP2 full ctr: 1.42µM*; Furin counterscr: inconclusive; nsP2 NS23 pep: inconclusive; Papain cs: inconclusive; nsP2pro conf qHTS: 2.19µM*; HCV NS3 counter: inactive

What do the screens show for `O=C(NC1CCCCC1)N[C@H]1CO[C@H]2[C@@H]1OC[C@@H]2n1nnnc1-c1ccc2c(c1)OCO2`?
nsP2pro primary: 2.82µM*; CHIKV nsP2 cell: -10.8%; NSP2 full ctr: 18.3µM*; Furin counterscr: 16.3µM*; nsP2 NS23 pep: 16.3µM*; Papain cs: -2.3%; nsP2pro conf qHTS: 4.49µM*; HCV NS3 counter: inconclusive

What do the screens show for `C=C1[C@@H](C)C2[C@H](Cc3ccccc3)NC(=O)[C@@]23C(/C=C/C[C@H](C)C[C@@](C)(O)/C=C/[C@@H]3OC(C)=O)[C@@H]1O` (stereo partly drawn)?
nsP2pro primary: -3.4%

How did CC(C)=CCCC1(C)C=Cc2c(c(C)cc3c2[nH]c2ccccc23)O1 (stereo not drawn) do in these assays?
nsP2pro primary: 0.1%

How did COC(=O)c1ccc(O)c2ncc(-c3ccc(C(=O)NCCCN(C)C)cc3)cc12 do in these assays?
nsP2pro primary: inactive

How did C=C(CO)C(=O)O[C@H]1CC(=C)[C@@H]2C[C@H](O)C(=C)[C@@H]2[C@H]2OC(=O)C(=C)[C@@H]21 do in these assays?
nsP2pro primary: 4.1%

What do the screens show for `N#CC1=C2SCN(C3CCCCC3)CN2C(=O)CC1c1ccc(F)cc1` (stereo not drawn)?
nsP2pro primary: inconclusive; CHIKV nsP2 cell: inconclusive; NSP2 full ctr: -1.7%; Furin counterscr: -7.2%; nsP2 NS23 pep: 1.83µM*; Papain cs: -13.0%; nsP2pro conf qHTS: 12.6µM*; HCV NS3 counter: inactive

How did CCOC(=O)c1ccc(-n2cnc3cc(C(=O)N4CCCCC4)ccc32)cc1 do in these assays?
nsP2pro primary: inactive

What do the screens show for `C=C1C(=O)OC2C1CCC1(C)C(O)CCC(=C)C21` (stereo not drawn)?
nsP2pro primary: 61.5%

What do the screens show for `CC(C)(C)n1cnc2cc(C(=O)N3CCCCC3)ccc21`?
nsP2pro primary: 4.0%

How did COc1ccc(-c2ccc3cc(C(=O)O)ccc3c2)cc1C12CC3CC(CC(C3)C1)C2 do in these assays?
nsP2pro primary: -21.2%

Results for O=C(O)/C=C/c1ccc(O)c(O)c1 ?
nsP2pro primary: inconclusive; CHIKV nsP2 cell: -7.6%; NSP2 full ctr: -22.4%; Furin counterscr: -2.1%; nsP2 NS23 pep: 2.6%; Papain cs: -7.7%; nsP2pro conf qHTS: -5.0%; HCV NS3 counter: inconclusive

Results for Cc1ccc(-c2cc(C(=O)Nc3ccc(-c4nn[nH]n4)cc3)c3ccccc3n2)cc1C ?
nsP2pro primary: inactive

How did Oc1c(Br)cc(Br)cc1CNC1CCC(O)CC1 (stereo not drawn) do in these assays?
nsP2pro primary: 8.81µM*; CHIKV nsP2 cell: -6.8%; NSP2 full ctr: -4.6%; Furin counterscr: 3.6%; nsP2 NS23 pep: -7.0%; Papain cs: -7.2%; nsP2pro conf qHTS: -17.3%; HCV NS3 counter: inactive

What do the screens show for `CNC(=O)c1cccc(-c2cnc(Nc3ccc(Cl)cn3)c3c2CCO3)c1`?
nsP2pro primary: inactive
